# Data taken from publication PMC7862700, “An all-to-all approach to the identification of sequence-specific readers for epigenetic DNA modifications on cytosine”.
# How the values were obtained:
# Assay in all cases: DAPPL (digital affinity profiling via proximity ligation, sequencing); 10 mM Tris-HCl pH 7.5, 50 mM NaCl, 1 mM DTT, 4% glycerol, room temperature, 30 min; GST-TFs on glutathione beads, 16-mer random dsDNA library, 0.1% formaldehyde crosslink after washing; high values mean tight binding
# [1] = target: T1, FLI1 (Homo sapiens, UniProt Q01543 1-452); conditions: protein: recombinant; tags: N-terminal GST; dsDNA, one strand shown
# T1 sequence: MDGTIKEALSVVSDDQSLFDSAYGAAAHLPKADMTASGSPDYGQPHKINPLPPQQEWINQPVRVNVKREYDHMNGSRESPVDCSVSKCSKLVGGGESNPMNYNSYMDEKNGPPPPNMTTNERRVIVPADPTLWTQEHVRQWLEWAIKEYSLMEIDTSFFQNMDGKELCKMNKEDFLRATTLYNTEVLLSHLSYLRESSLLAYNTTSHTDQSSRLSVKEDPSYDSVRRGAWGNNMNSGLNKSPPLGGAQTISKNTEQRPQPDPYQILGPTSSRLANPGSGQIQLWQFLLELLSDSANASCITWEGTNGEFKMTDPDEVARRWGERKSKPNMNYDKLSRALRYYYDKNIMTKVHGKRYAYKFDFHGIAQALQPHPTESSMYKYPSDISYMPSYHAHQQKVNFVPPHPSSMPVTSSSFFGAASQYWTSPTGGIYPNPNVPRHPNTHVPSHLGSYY
# Summary of the method: (§1)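 Pools of DNA-barcoded human transcription factors, expressed in yeast as GST fusions on glutathione beads and combined with a tag-only sample, were incubated with 200 nmole of a 16-mer random double-stranded DNA library. Incubation took 30 min at room temperature in Tris/NaCl/DTT/glycerol buffer and was followed by washing, 0.1% formaldehyde crosslinking, proximity ligation (BsaI/T4 ligase, 1 h, 37 °C), PCR amplification and sequencing on an Illumina NextSeq500. Binding signal is the ratio of a hexamer's read frequency for a factor to its frequency for the tag-only sample.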
# [2] = target: T2, ELK1 (Homo sapiens, UniProt P19419 1-428); conditions: protein: recombinant; tags: N-terminal GST; dsDNA, one strand shown
# T2 sequence: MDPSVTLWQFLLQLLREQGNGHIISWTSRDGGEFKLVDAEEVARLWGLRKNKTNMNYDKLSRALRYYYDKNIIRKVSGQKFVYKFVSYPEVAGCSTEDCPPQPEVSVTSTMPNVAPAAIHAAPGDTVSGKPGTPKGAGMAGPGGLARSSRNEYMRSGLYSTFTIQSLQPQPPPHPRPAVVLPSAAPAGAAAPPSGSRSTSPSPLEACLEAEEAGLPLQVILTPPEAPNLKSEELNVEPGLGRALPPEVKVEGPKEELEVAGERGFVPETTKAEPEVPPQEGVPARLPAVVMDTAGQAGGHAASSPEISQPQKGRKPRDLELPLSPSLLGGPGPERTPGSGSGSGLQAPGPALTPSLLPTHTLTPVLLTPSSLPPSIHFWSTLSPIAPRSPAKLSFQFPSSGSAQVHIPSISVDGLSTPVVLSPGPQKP
# Summary of the method: as §1
# [3] = target: T3, GABPA (Homo sapiens, UniProt Q06546 1-454); conditions: protein: recombinant; tags: N-terminal GST; dsDNA, one strand shown
# T3 sequence: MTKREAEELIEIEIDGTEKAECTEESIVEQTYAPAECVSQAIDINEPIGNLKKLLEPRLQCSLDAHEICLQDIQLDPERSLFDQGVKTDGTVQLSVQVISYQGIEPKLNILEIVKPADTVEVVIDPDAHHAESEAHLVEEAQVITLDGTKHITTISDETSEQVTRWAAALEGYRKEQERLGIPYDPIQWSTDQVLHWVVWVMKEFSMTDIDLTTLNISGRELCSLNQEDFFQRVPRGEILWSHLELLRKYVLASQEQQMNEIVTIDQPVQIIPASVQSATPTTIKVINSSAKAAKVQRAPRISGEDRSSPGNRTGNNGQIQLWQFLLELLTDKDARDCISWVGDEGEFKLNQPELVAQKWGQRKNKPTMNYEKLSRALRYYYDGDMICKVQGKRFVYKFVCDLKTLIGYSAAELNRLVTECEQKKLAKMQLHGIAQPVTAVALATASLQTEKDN
# Summary of the method: as §1
# [4] = target: T4, ERG (Homo sapiens, UniProt P11308 1-479); conditions: protein: recombinant; tags: N-terminal GST; dsDNA, one strand shown
# T4 sequence: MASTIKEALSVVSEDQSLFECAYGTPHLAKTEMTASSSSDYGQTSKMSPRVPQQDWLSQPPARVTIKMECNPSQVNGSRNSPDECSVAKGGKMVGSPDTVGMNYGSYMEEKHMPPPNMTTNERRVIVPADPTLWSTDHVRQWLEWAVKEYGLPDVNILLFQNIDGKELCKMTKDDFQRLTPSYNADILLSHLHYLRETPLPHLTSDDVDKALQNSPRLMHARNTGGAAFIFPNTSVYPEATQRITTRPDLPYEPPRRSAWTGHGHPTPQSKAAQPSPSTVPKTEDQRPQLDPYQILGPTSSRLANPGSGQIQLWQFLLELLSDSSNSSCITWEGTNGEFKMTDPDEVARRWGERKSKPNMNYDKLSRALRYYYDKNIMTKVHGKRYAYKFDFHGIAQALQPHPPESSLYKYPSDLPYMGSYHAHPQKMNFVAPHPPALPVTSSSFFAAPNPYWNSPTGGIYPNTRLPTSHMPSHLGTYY
# Summary of the method: as §1
# [5] = target: ELF1 (Homo sapiens, UniProt P32519 1-619); conditions: protein: recombinant; tags: N-terminal GST; dsDNA, one strand shown
# Summary of the method: as §1
# [6] = target: T5, EHF (Homo sapiens, UniProt Q9NZC4 1-300); conditions: protein: recombinant; tags: N-terminal GST; dsDNA, one strand shown
# T5 sequence: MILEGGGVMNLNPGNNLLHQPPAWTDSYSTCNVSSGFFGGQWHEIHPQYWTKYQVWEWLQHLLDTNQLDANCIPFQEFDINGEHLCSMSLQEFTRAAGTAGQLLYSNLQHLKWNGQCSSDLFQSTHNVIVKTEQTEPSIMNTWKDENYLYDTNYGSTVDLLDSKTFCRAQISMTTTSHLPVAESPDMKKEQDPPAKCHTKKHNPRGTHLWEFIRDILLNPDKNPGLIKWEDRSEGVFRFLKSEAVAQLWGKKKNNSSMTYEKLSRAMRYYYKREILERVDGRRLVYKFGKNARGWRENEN
# Summary of the method: as §1
# [7] = target: SPI1 (Homo sapiens, UniProt P17947 1-270); conditions: protein: recombinant; tags: N-terminal GST; dsDNA, one strand shown
# Summary of the method: as §1
# [8] = target: SPIB (Homo sapiens, UniProt Q01892 1-262); conditions: protein: recombinant; tags: N-terminal GST; dsDNA, one strand shown
# Summary of the method: as §1
# [9] = target: T6, ELK3 (Homo sapiens, UniProt P41970 1-407); conditions: protein: recombinant; tags: N-terminal GST; dsDNA, one strand shown
# T6 sequence: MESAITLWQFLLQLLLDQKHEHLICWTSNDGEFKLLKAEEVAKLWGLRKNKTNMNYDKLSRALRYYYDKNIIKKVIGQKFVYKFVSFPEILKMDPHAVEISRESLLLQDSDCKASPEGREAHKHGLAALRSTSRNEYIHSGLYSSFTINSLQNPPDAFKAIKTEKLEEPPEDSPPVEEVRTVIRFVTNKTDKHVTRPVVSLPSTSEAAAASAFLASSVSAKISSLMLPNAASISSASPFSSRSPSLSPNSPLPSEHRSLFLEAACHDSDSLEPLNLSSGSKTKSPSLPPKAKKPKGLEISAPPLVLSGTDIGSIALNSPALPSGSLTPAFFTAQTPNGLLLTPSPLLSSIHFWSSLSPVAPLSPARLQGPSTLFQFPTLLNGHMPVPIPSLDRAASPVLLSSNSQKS
# Summary of the method: as §1
# [10] = target: T7, FEV (Homo sapiens, UniProt Q99581 1-238); conditions: protein: recombinant; tags: N-terminal GST; dsDNA, one strand shown
# T7 sequence: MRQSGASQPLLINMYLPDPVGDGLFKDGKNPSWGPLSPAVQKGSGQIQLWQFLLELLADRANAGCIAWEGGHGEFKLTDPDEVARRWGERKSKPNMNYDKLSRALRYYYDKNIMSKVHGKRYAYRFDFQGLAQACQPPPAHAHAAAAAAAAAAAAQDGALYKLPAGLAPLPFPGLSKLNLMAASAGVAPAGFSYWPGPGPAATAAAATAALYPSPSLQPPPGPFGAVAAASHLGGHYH
# Summary of the method: as §1
# [11] = target: ETV5 (Homo sapiens, UniProt P41161 1-510); conditions: protein: recombinant; tags: N-terminal GST; dsDNA, one strand shown
# Summary of the method: as §1
# [12] = target: HSF1 (Homo sapiens, UniProt Q00613 1-529); conditions: protein: recombinant; tags: N-terminal GST; chain copies: 3; dsDNA, one strand shown
# Summary of the method: as §1
# [13] = target: T8, SPIC (Homo sapiens, UniProt Q8N5J4 1-248); conditions: protein: recombinant; tags: N-terminal GST; dsDNA, one strand shown
# T8 sequence: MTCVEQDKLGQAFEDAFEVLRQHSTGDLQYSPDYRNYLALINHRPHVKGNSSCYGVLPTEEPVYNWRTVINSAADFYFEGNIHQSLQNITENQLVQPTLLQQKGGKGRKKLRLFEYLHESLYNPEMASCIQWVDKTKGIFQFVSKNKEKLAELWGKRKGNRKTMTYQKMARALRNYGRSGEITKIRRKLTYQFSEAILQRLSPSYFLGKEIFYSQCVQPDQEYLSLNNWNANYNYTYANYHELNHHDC
# Summary of the method: as §1
# [14] = target: ELF4 (Homo sapiens, UniProt Q99607 1-663); conditions: protein: recombinant; tags: N-terminal GST; dsDNA, one strand shown
# Summary of the method: as §1
# [15] = target: T9, ELK4 (Homo sapiens, UniProt P28324-2 1-405); conditions: protein: recombinant; tags: N-terminal GST; dsDNA, one strand shown
# T9 sequence: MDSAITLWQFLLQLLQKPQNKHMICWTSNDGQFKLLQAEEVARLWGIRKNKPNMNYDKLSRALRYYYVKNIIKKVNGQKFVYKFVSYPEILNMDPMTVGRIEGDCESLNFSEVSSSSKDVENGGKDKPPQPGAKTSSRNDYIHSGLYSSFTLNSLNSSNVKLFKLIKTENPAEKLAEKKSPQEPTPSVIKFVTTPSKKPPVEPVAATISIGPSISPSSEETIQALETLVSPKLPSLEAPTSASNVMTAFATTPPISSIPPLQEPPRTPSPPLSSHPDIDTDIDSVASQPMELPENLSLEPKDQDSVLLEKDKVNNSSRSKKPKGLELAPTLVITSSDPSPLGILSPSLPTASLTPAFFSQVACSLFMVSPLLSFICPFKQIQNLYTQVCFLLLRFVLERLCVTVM
# Summary of the method: as §1
# [16] = target: T10, ETV2 (Homo sapiens, UniProt O00321 1-342); conditions: protein: recombinant; tags: N-terminal GST; dsDNA, one strand shown
# T10 sequence: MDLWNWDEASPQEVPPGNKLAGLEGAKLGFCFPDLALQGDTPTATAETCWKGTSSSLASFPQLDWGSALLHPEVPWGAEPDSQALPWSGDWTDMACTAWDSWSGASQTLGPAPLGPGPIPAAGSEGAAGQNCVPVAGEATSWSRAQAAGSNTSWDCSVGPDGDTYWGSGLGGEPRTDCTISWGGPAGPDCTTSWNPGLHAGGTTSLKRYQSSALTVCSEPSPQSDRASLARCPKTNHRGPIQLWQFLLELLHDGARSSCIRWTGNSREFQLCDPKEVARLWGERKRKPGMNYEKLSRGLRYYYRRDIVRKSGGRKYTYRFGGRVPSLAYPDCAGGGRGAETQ
# Summary of the method: as §1
# [17] = target: T11, ELF3 (Homo sapiens, UniProt P78545 1-371); conditions: protein: recombinant; tags: N-terminal GST; dsDNA, one strand shown
# T11 sequence: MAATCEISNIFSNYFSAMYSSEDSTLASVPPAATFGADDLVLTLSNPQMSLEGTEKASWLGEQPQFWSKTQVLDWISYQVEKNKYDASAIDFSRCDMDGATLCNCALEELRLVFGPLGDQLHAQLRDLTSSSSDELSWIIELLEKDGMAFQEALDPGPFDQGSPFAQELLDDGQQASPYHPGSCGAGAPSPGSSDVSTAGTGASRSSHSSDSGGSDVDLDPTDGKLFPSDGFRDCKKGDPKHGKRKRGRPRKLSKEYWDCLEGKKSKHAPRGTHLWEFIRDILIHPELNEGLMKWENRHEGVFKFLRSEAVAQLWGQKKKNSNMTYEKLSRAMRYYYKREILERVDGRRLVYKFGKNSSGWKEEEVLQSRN
# Summary of the method: as §1
# [18] = target: CRX (Homo sapiens, UniProt O43186 1-299); conditions: protein: recombinant; tags: N-terminal GST; dsDNA, one strand shown
# Summary of the method: as §1
# [19] = target: ETV1 (Homo sapiens, UniProt P50549 1-477); conditions: protein: recombinant; tags: N-terminal GST; dsDNA, one strand shown
# Summary of the method: as §1
# Sequence of HSF1 (Q00613 whole entry): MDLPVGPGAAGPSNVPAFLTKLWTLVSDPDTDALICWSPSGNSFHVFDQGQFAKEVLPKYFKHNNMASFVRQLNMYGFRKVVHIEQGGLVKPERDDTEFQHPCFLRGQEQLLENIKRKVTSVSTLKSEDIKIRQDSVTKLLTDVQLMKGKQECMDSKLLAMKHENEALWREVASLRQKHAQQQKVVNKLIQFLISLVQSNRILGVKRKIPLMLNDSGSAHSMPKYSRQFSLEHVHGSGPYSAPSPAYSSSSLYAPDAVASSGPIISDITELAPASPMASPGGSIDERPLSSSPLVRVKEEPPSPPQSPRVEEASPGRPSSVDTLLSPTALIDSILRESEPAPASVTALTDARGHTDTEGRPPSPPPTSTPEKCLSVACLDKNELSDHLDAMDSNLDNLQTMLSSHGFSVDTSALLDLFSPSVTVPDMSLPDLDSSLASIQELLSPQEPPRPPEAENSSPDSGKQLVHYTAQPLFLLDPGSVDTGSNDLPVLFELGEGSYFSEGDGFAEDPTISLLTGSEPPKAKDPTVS
# Sequence of ETV5 (P41161 whole entry): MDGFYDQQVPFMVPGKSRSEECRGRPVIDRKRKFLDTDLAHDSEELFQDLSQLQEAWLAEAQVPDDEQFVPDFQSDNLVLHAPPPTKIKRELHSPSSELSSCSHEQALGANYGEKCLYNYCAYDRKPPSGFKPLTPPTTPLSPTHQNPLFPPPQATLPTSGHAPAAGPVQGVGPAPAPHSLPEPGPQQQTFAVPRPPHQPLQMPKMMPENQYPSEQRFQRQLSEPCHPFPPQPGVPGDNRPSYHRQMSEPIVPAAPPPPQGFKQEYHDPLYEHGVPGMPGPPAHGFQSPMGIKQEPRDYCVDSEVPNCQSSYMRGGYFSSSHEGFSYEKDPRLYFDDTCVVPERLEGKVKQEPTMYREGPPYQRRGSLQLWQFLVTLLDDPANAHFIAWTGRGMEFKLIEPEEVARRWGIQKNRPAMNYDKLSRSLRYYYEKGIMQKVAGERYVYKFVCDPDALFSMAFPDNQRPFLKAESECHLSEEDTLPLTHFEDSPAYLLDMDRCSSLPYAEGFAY
# Sequence of CRX (O43186 whole entry): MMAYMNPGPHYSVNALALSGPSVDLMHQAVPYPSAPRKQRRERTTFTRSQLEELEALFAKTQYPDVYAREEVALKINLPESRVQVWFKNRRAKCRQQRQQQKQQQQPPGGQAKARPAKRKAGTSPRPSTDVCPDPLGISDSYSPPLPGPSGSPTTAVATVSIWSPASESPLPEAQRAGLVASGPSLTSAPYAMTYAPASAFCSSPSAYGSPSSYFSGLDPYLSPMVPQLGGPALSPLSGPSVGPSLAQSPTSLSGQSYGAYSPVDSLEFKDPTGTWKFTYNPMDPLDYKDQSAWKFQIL
# Sequence of ELF1 (P32519 whole entry): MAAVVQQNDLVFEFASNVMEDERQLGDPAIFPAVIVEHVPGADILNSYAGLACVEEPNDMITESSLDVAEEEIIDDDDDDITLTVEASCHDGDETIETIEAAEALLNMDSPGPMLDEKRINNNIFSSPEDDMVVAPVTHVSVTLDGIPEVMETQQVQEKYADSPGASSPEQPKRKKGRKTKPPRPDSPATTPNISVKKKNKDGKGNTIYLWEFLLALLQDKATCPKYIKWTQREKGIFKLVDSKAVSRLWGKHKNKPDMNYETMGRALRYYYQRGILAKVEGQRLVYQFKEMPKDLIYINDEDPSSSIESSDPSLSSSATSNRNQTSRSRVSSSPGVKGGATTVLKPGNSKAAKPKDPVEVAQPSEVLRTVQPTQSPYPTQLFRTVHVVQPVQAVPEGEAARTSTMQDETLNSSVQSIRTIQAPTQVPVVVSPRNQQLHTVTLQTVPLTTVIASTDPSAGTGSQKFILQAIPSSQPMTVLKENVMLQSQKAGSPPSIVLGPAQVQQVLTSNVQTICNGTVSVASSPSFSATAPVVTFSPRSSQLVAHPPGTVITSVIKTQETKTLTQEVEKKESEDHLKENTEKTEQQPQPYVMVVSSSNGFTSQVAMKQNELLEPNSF
# Sequence of ETV1 (P50549 whole entry): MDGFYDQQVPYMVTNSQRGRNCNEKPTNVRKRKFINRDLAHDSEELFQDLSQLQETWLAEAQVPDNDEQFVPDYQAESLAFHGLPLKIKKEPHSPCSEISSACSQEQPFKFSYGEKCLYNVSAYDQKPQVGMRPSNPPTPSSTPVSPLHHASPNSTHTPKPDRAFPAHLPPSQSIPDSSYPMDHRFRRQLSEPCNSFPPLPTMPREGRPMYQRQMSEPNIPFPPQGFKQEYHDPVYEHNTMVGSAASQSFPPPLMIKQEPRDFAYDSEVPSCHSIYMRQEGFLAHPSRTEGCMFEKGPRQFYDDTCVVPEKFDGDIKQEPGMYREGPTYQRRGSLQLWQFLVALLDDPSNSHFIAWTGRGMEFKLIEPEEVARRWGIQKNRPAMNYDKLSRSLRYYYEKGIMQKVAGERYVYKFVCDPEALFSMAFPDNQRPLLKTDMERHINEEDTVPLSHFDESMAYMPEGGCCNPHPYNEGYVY
# Sequence of SPIB (Q01892 whole entry): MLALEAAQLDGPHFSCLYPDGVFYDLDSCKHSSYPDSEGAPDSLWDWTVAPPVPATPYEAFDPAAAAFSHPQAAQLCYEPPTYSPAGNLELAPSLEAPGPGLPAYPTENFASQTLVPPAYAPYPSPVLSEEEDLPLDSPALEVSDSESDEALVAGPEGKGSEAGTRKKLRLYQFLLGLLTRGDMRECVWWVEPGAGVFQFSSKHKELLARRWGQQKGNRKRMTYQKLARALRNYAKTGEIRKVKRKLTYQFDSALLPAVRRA
# Sequence of ELF4 (Q99607 whole entry): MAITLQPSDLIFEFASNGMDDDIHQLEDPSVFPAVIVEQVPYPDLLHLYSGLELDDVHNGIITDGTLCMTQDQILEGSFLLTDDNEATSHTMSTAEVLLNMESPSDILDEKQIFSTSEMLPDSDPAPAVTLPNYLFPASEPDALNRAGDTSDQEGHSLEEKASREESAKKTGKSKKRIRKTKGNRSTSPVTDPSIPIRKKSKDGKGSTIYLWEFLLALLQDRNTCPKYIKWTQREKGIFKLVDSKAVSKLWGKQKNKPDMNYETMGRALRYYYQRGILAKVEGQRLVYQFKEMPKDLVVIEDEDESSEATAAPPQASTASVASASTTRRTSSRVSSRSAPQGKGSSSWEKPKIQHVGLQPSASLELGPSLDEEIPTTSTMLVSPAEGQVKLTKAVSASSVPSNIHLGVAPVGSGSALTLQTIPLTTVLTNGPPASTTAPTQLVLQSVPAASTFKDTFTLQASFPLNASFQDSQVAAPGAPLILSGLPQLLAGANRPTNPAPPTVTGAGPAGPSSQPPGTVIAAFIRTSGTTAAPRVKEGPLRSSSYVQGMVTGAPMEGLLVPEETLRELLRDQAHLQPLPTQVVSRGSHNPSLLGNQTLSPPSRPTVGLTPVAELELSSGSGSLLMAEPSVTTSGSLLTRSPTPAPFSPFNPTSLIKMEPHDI
sequence,measurement,setting,value
CCTCCT,binding signal,[1],"1.72 fold enrichment (6-mer frequency, TF over GST control)"
same,binding signal,[2],"1.45 fold enrichment (6-mer frequency, TF over GST control)"
same,binding signal,[3],"1.57 fold enrichment (6-mer frequency, TF over GST control)"
same,binding signal,[4],"1.45 fold enrichment (6-mer frequency, TF over GST control)"
same,binding signal,[5],"1.5 fold enrichment (6-mer frequency, TF over GST control)"
same,binding signal,[6],"1.42 fold enrichment (6-mer frequency, TF over GST control)"
same,binding signal,[7],"1.7 fold enrichment (6-mer frequency, TF over GST control)"
same,binding signal,[8],"1.61 fold enrichment (6-mer frequency, TF over GST control)"
same,binding signal,[9],"1.48 fold enrichment (6-mer frequency, TF over GST control)"
same,binding signal,[10],"1.46 fold enrichment (6-mer frequency, TF over GST control)"
same,binding signal,[11],"1.59 fold enrichment (6-mer frequency, TF over GST control)"
same,binding signal,[12],"1.3 fold enrichment (6-mer frequency, TF over GST control)"
same,binding signal,[13],"1.47 fold enrichment (6-mer frequency, TF over GST control)"
same,binding signal,[14],"1.66 fold enrichment (6-mer frequency, TF over GST control)"
same,binding signal,[15],"1.61 fold enrichment (6-mer frequency, TF over GST control)"
same,binding signal,[16],"1.45 fold enrichment (6-mer frequency, TF over GST control)"
same,binding signal,[17],"1.2 fold enrichment (6-mer frequency, TF over GST control)"
same,binding signal,[18],"1.32 fold enrichment (6-mer frequency, TF over GST control)"
same,binding signal,[19],"1.52 fold enrichment (6-mer frequency, TF over GST control)"
